Test results as given in PubChem BioAssay AID1159580 (chemical genetic matrix, 2015).
Values joined by “and” are separate entries in the source; they are usually repeats but may differ in a detail not shown here. Equal values may be shown once. The whole screen tested about 5,500 compounds, of which about 2,000 (36%) were called active. Inconclusive results (about 18%) are left out. No stated cut-off is given here; in the data, active means normalized growth mostly below about 0.91 (no sharp cut-off); inconclusive means no clear call, values can overlap the other calls; inactive means mostly above about 0.92. The list shows a part of the results.

Experiment: chemical genetic growth profiling, strain panel (AID 1159580);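 further: tested at 20 µM; growth read once vehicle control cultures reached saturation at 30 °C; 1 = growth at the plate median or of vehicle wells; lower values mean less growth of the strain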
Conditions: growth OD

Measured: normalized growth

CCC(C(N)=O)c1ccccc1 (configuration not stated)
inactive: S. cerevisiae deletion strains, locus YAL013W, strain DEP1, active compounds read low 1.02 | S. cerevisiae deletion strains, locus YBR021W, strain FUR4, active compounds read low 1.04 | S. cerevisiae deletion strains, locus YBR229C, strain ROT2, active compounds read low 0.999 | S. cerevisiae deletion strains, locus YCL029C, strain bik1, active compounds read low 0.992 | S. cerevisiae deletion strains, locus YDL035C, strain GPR1, active compounds read low 1.03 | S. cerevisiae deletion strains, locus YDL074C, strain BRE1, active compounds read low 1.04 | S. cerevisiae deletion strains, locus YDL101C, strain DUN1, active compounds read low 1.01 | S. cerevisiae deletion strains, locus YDL134C, strain PPH21, active compounds read low 1 | S. cerevisiae deletion strains, locus YDL185W, strain tfp1, active compounds read low 0.997 | S. cerevisiae deletion strains, locus YDL192W, strain arf1, active compounds read low 1 | S. cerevisiae deletion strains, locus YDR101C, strain arx1, active compounds read low 0.986 | S. cerevisiae deletion strains, locus YDR150W, strain NUM1, active compounds read low 1 | S. cerevisiae deletion strains, locus YDR162C, strain NBP2, active compounds read low 1.03 | S. cerevisiae deletion strains, locus YDR318W, strain mcm21, active compounds read low 0.998 | S. cerevisiae deletion strains, locus YDR388W, active compounds read low 0.999 | S. cerevisiae deletion strains, locus YDR502C, strain sam2, active compounds read low 1.01 | S. cerevisiae deletion strains, locus YEL061C, strain CIN8, active compounds read low 1.02 | S. cerevisiae deletion strains, locus YER110C, active compounds read low 0.987 | S. cerevisiae deletion strains, locus YER155C, strain BEM2, active compounds read low 0.998 | S. cerevisiae deletion strains, locus YER167W, strain BCK2, active compounds read low 1.01 | S. cerevisiae deletion strains, locus YGL078C, strain dbp3, active compounds read low 1 | S. cerevisiae deletion strains, locus YGL086W, strain mad1, active compounds read low 0.997 | S. cerevisiae deletion strains, locus YGL248W, strain PDE1, active compounds read low 1 | S. cerevisiae deletion strains, locus YGR078C, strain PAC10, active compounds read low 1.03 | S. cerevisiae deletion strains, locus YGR135W, strain pre9, active compounds read low 1 | S. cerevisiae deletion strains, locus YGR229C, strain SMI1, active compounds read low 1.01 | S. cerevisiae deletion strains, locus YGR252W, strain gcn5, active compounds read low 1.11 | S. cerevisiae deletion strains, locus YHR030C, strain SLT2, active compounds read low 1.01 and 0.954 | S. cerevisiae deletion strains, locus YHR079C, strain IRE1 (second series), active compounds read low 0.99 | S. cerevisiae deletion strains, locus YHR079C, strain IRE1, active compounds read low 0.992 | S. cerevisiae deletion strains, locus YHR094C, strain hxt1, active compounds read low 0.982 | S. cerevisiae deletion strains, locus YHR129C, strain ARP1, active compounds read low 1 | S. cerevisiae deletion strains, locus YHR200W, strain rpn10, active compounds read low 1.01 | S. cerevisiae deletion strains, locus YIL066C, strain RNR3, active compounds read low 1.01 | S. cerevisiae deletion strains, locus YIL073C, strain SPO22, active compounds read low 0.946 | S. cerevisiae deletion strains, locus YIL125W, strain kgd1, active compounds read low 1.01 | S. cerevisiae deletion strains, locus YIR030C, strain dcg1, active compounds read low 0.998 | S. cerevisiae deletion strains, locus YJL095W, strain BCK1, active compounds read low 1.03 and 0.98 | S. cerevisiae deletion strains, locus YJL134W, strain LCB3, active compounds read low 1.01 | S. cerevisiae deletion strains, locus YJL168C, strain set2, active compounds read low 0.981 | S. cerevisiae deletion strains, locus YJL187C, strain SWE1 (second series), active compounds read low 1.01 | S. cerevisiae deletion strains, locus YJR043C, strain POL32, active compounds read low 1.04 | S. cerevisiae deletion strains, locus YJR066W, strain TOR1, active compounds read low 0.899 | S. cerevisiae deletion strains, locus YJR075W, strain HOC1, active compounds read low 1.01 | S. cerevisiae deletion strains, locus YKL009W, strain mrt4, active compounds read low 1.02 | S. cerevisiae deletion strains, locus YKL068W, active compounds read low 0.998 | S. cerevisiae deletion strains, locus YKL085W, strain MDH1 (second series), active compounds read low 1 | S. cerevisiae deletion strains, locus YKL085W, strain MDH1, active compounds read low 1 | S. cerevisiae deletion strains, locus YKL190W, strain CNB1, active compounds read low 1.02 | S. cerevisiae deletion strains, locus YKR001C, strain vps1, active compounds read low 0.989 | S. cerevisiae deletion strains, locus YLR039C, strain RIC1, active compounds read low 1.04 | S. cerevisiae deletion strains, locus YLR058C, strain SHM2, active compounds read low 1.01 | S. cerevisiae deletion strains, locus YLR102C, strain apc9, active compounds read low 0.983 | S. cerevisiae deletion strains, locus YLR113W, strain HOG1, active compounds read low 1.01 | S. cerevisiae deletion strains, locus YLR262C, strain YPT6, active compounds read low 1.04 | S. cerevisiae deletion strains, locus YLR268W, strain sec22, active compounds read low 1.01 | S. cerevisiae deletion strains, locus YLR330W, strain CHS5, active compounds read low 1.01 | S. cerevisiae deletion strains, locus YLR342W, strain FKS1 (second series), active compounds read low 1.02 | S. cerevisiae deletion strains, locus YLR371W, strain rom2, active compounds read low 0.984 | S. cerevisiae deletion strains, locus YLR418C, strain cdc73, active compounds read low 1.06 | S. cerevisiae deletion strains, locus YML016C, strain PPZ1, active compounds read low 1.01 | S. cerevisiae deletion strains, locus YML032C, strain rad52, active compounds read low 1.01 | S. cerevisiae deletion strains, locus YML124C, strain tub3, active compounds read low 0.994 | S. cerevisiae deletion strains, locus YMR078C, strain ctf18, active compounds read low 0.996 | S. cerevisiae deletion strains, locus YMR223W, strain ubp8, active compounds read low 0.986 | S. cerevisiae deletion strains, locus YMR263W, strain SAP30, active compounds read low 1.02 | S. cerevisiae deletion strains, locus YMR307W, strain GAS1, active compounds read low 1.1 | S. cerevisiae deletion strains, locus YNL067W, strain RPL9B, active compounds read low 1.04 | S. cerevisiae deletion strains, locus YNL128W, strain TEP1, active compounds read low 1.02 | S. cerevisiae deletion strains, locus YNL153C, strain GIM3, active compounds read low 1.01 | S. cerevisiae deletion strains, locus YNL183C, strain NPR1, active compounds read low 0.903 | S. cerevisiae deletion strains, locus YNL233W, strain BNI4, active compounds read low 1.01 | S. cerevisiae deletion strains, locus YNL250W, strain rad50, active compounds read low 1 | S. cerevisiae deletion strains, locus YNL271C, strain bni1, active compounds read low 1 | S. cerevisiae deletion strains, locus YNL298W, strain CLA4, active compounds read low 1.01 | S. cerevisiae deletion strains, locus YNL307C, strain MCK1, active compounds read low 1.01 | S. cerevisiae deletion strains, locus YNL322C, strain KRE1, active compounds read low 1.01 | S. cerevisiae deletion strains, locus YNR052C, strain pop2, active compounds read low 0.984 | S. cerevisiae deletion strains, locus YOL006C, strain TOP1, active compounds read low 1.06 | S. cerevisiae deletion strains, locus YOL012C, strain htz1 1.05 | S. cerevisiae deletion strains, locus YOL147C, strain pex11, active compounds read low 0.988 | S. cerevisiae deletion strains, locus YOR061W, strain CKA2, active compounds read low 1.01 | S. cerevisiae deletion strains, locus YOR069W, strain VPS5, active compounds read low 1.01 | S. cerevisiae deletion strains, locus YOR136W, strain idh2, active compounds read low 1 | S. cerevisiae deletion strains, locus YOR144C, strain elg1, active compounds read low 0.997 | S. cerevisiae deletion strains, locus YOR184W, strain ser1, active compounds read low 1 | S. cerevisiae deletion strains, locus YOR231W, strain MKK1, active compounds read low 0.95 | S. cerevisiae deletion strains, locus YOR316C, strain cot1, active compounds read low 0.988 | S. cerevisiae deletion strains, locus YPL055C, strain LGE1, active compounds read low 1.05 | S. cerevisiae deletion strains, locus YPL241C, strain CIN2, active compounds read low 1.01 | S. cerevisiae deletion strains, locus YPL256C, strain CLN2, active compounds read low 0.962 | S. cerevisiae deletion strains, locus YPR119W, strain clb2, active compounds read low 0.986 | S. cerevisiae deletion strains, locus YPR141C, strain kar3, active compounds read low 1.01 | S. cerevisiae deletion strains, locus YPR163C, strain tif3, active compounds read low 0.999 | S. cerevisiae deletion strains, locus YPR167C, strain met16, active compounds read low 0.999 | S. cerevisiae deletion strains, strain wtn01, active compounds read low 1 | S. cerevisiae strains, strain wild type, active compounds read low 1.01
